# Paper PMC7862700, “An all-to-all approach to the identification of sequence-specific readers for epigenetic DNA modifications on cytosine”
# Tests used:
# Assay in all cases: DAPPL (digital affinity profiling via proximity ligation, sequencing); 10 mM Tris-HCl pH 7.5, 50 mM NaCl, 1 mM DTT, 4% glycerol, room temperature, 30 min; GST-TFs on glutathione beads, 16-mer random dsDNA library, 0.1% formaldehyde crosslink after washing; high values mean tight binding
# [1] = target: T1, FLI1 (Homo sapiens, UniProt Q01543 1-452); settings: protein: recombinant; tags: N-terminal GST; dsDNA, one strand shown
# T1 sequence: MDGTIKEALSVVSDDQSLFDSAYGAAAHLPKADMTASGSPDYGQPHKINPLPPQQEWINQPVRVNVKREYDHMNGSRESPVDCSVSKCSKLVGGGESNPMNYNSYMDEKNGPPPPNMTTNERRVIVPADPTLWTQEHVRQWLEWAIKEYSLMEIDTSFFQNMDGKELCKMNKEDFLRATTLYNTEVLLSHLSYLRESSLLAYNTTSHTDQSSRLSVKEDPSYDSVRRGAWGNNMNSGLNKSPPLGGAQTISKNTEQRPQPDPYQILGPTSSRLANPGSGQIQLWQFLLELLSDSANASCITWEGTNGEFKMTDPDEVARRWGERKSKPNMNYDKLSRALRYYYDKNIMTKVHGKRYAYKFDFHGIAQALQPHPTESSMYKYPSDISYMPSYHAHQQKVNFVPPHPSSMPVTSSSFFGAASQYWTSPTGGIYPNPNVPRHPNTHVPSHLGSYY
# How it was run: (§1)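 A tag-only sample was pooled with DNA-barcoded human transcription factors that had been expressed in yeast as GST fusions and captured on glutathione beads. The pools were incubated for 30 min at room temperature with 200 nmole of a random double-stranded 16-mer DNA library in Tris/NaCl/DTT/glycerol buffer, then washed, crosslinked with 0.1% formaldehyde, proximity-ligated (BsaI/T4 ligase, 1 h, 37 °C), PCR-amplified and sequenced on an Illumina NextSeq500. Binding signal is each hexamer's read frequency for a factor divided by its frequency for the tag-only sample.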
# [2] = target: T2, ELK1 (Homo sapiens, UniProt P19419 1-428); settings: protein: recombinant; tags: N-terminal GST; dsDNA, one strand shown
# T2 sequence: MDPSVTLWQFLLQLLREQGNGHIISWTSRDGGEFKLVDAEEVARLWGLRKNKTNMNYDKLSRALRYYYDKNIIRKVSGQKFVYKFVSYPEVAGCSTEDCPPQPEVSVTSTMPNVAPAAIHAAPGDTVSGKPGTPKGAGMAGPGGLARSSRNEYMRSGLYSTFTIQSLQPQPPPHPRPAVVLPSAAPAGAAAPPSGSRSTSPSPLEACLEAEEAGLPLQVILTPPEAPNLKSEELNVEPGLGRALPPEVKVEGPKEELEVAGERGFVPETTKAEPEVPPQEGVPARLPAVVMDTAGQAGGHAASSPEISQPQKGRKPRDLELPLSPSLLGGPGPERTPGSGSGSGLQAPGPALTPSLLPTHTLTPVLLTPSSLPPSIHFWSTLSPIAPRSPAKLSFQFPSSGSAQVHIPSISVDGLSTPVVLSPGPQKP
# How it was run: as §1
# [3] = target: T3, GABPA (Homo sapiens, UniProt Q06546 1-454); settings: protein: recombinant; tags: N-terminal GST; dsDNA, one strand shown
# T3 sequence: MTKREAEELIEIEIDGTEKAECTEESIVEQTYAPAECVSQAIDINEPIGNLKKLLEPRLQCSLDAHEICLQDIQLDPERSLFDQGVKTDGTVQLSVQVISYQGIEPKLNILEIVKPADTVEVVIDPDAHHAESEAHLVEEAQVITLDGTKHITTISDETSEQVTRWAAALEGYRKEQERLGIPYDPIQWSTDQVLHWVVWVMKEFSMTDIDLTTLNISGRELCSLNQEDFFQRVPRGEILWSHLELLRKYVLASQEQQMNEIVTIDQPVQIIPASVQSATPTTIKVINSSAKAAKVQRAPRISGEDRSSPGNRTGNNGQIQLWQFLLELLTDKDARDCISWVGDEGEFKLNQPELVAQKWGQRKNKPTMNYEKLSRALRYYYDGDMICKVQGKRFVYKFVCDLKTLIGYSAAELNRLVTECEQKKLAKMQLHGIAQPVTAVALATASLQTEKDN
# How it was run: as §1
# [4] = target: T4, ERG (Homo sapiens, UniProt P11308 1-479); settings: protein: recombinant; tags: N-terminal GST; dsDNA, one strand shown
# T4 sequence: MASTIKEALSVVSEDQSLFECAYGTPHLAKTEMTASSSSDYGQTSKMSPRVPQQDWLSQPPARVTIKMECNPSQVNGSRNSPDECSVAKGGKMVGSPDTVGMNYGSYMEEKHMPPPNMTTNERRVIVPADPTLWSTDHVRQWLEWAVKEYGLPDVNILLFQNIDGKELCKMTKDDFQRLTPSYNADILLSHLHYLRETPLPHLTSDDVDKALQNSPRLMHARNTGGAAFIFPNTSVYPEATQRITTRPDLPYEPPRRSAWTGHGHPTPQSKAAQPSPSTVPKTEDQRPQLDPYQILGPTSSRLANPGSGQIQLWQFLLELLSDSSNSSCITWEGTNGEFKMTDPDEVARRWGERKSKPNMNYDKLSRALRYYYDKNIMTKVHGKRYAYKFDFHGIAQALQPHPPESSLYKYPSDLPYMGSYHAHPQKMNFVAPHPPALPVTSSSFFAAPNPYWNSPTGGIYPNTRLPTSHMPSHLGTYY
# How it was run: as §1
# [5] = target: ELF1 (Homo sapiens, UniProt P32519 1-619); settings: protein: recombinant; tags: N-terminal GST; dsDNA, one strand shown
# How it was run: as §1
# [6] = target: T5, EHF (Homo sapiens, UniProt Q9NZC4 1-300); settings: protein: recombinant; tags: N-terminal GST; dsDNA, one strand shown
# T5 sequence: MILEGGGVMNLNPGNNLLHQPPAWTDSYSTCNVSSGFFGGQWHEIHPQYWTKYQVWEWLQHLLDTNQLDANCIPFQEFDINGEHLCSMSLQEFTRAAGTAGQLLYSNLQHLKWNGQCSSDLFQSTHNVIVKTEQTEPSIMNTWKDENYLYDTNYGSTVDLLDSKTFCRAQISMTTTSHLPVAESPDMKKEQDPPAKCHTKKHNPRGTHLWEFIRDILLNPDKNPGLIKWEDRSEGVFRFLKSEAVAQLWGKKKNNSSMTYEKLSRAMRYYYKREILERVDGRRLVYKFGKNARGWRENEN
# How it was run: as §1
# [7] = target: SPI1 (Homo sapiens, UniProt P17947 1-270); settings: protein: recombinant; tags: N-terminal GST; dsDNA, one strand shown
# How it was run: as §1
# [8] = target: SPIB (Homo sapiens, UniProt Q01892 1-262); settings: protein: recombinant; tags: N-terminal GST; dsDNA, one strand shown
# How it was run: as §1
# [9] = target: T6, ELK3 (Homo sapiens, UniProt P41970 1-407); settings: protein: recombinant; tags: N-terminal GST; dsDNA, one strand shown
# T6 sequence: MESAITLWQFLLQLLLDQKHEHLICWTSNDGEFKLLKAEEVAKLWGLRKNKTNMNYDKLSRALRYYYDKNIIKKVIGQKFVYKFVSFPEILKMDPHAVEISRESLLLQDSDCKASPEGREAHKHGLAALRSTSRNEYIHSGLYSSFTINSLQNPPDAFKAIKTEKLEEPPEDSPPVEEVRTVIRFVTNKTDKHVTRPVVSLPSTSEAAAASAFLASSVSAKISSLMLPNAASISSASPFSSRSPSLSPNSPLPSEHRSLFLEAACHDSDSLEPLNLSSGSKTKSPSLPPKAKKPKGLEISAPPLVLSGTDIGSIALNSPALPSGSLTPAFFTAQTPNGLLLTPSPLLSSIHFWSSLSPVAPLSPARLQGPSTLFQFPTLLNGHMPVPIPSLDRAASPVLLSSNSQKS
# How it was run: as §1
# [10] = target: T7, FEV (Homo sapiens, UniProt Q99581 1-238); settings: protein: recombinant; tags: N-terminal GST; dsDNA, one strand shown
# T7 sequence: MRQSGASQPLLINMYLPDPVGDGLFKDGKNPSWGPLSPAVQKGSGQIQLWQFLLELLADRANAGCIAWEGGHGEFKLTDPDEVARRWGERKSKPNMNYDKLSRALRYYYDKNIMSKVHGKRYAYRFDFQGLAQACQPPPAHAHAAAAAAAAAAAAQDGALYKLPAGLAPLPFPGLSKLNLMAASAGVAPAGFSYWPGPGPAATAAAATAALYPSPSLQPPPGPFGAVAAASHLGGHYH
# How it was run: as §1
# [11] = target: ETV5 (Homo sapiens, UniProt P41161 1-510); settings: protein: recombinant; tags: N-terminal GST; dsDNA, one strand shown
# How it was run: as §1
# [12] = target: HSF1 (Homo sapiens, UniProt Q00613 1-529); settings: protein: recombinant; tags: N-terminal GST; chain copies: 3; dsDNA, one strand shown
# How it was run: as §1
# [13] = target: T8, SPIC (Homo sapiens, UniProt Q8N5J4 1-248); settings: protein: recombinant; tags: N-terminal GST; dsDNA, one strand shown
# T8 sequence: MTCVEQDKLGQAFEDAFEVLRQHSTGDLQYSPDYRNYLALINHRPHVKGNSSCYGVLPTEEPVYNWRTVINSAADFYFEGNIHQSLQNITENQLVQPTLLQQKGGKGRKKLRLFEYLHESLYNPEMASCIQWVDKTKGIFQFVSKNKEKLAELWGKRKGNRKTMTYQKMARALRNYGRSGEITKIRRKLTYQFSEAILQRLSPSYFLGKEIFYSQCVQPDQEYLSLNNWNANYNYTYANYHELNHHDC
# How it was run: as §1
# [14] = target: ELF4 (Homo sapiens, UniProt Q99607 1-663); settings: protein: recombinant; tags: N-terminal GST; dsDNA, one strand shown
# How it was run: as §1
# [15] = target: T9, ELK4 (Homo sapiens, UniProt P28324-2 1-405); settings: protein: recombinant; tags: N-terminal GST; dsDNA, one strand shown
# T9 sequence: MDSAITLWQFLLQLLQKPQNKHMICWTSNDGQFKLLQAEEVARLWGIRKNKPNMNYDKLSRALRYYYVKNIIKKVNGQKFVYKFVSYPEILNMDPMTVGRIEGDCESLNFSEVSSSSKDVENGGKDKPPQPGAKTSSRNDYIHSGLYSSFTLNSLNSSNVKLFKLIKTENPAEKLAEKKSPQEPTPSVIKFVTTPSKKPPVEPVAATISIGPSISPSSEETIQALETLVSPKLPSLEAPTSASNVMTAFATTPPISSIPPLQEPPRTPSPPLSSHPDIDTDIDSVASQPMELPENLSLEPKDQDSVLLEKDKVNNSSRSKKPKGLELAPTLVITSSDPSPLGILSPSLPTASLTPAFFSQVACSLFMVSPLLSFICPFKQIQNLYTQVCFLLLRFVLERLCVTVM
# How it was run: as §1
# [16] = target: T10, ETV2 (Homo sapiens, UniProt O00321 1-342); settings: protein: recombinant; tags: N-terminal GST; dsDNA, one strand shown
# T10 sequence: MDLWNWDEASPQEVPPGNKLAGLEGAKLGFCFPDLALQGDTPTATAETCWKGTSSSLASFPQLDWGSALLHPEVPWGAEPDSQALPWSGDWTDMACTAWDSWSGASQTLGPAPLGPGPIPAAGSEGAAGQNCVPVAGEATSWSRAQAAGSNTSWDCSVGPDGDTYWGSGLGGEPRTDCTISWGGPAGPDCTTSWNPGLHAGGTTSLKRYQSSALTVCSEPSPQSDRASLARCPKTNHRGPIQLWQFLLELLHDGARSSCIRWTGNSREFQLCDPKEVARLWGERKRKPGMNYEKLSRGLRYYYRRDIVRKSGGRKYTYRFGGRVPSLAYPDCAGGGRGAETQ
# How it was run: as §1
# [17] = target: T11, ELF3 (Homo sapiens, UniProt P78545 1-371); settings: protein: recombinant; tags: N-terminal GST; dsDNA, one strand shown
# T11 sequence: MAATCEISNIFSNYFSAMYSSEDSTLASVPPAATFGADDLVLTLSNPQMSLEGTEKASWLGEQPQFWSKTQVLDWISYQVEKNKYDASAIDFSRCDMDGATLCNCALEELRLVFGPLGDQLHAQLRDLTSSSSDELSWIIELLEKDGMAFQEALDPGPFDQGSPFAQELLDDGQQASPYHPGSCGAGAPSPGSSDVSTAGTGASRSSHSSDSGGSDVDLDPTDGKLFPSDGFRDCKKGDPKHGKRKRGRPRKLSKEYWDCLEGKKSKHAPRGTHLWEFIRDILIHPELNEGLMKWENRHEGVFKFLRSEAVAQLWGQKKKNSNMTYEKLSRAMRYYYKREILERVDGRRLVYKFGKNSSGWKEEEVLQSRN
# How it was run: as §1
# [18] = target: CRX (Homo sapiens, UniProt O43186 1-299); settings: protein: recombinant; tags: N-terminal GST; dsDNA, one strand shown
# How it was run: as §1
# [19] = target: ETV1 (Homo sapiens, UniProt P50549 1-477); settings: protein: recombinant; tags: N-terminal GST; dsDNA, one strand shown
# How it was run: as §1
# ETV5, sequence (P41161 whole entry): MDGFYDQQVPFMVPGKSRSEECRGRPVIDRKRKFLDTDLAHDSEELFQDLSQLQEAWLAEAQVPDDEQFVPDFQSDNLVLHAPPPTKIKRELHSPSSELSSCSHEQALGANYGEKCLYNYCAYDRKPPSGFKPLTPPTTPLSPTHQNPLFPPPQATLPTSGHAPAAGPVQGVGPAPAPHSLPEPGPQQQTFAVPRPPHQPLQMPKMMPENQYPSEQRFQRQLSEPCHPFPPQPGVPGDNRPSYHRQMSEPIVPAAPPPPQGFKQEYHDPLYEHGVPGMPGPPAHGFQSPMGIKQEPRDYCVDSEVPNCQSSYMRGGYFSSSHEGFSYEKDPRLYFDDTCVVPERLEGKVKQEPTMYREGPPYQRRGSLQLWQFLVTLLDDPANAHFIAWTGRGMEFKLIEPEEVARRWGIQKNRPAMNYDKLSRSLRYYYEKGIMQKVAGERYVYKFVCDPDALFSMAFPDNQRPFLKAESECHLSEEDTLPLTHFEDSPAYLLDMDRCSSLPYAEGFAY
# SPIB, sequence (Q01892 whole entry): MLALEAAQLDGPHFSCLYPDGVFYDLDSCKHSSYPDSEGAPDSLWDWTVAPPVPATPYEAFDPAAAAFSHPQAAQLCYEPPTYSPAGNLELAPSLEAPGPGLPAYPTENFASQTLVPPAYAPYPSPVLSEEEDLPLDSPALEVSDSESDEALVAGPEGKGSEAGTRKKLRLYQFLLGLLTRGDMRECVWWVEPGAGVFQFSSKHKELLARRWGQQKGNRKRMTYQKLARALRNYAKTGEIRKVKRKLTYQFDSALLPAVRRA
# ELF4, sequence (Q99607 whole entry): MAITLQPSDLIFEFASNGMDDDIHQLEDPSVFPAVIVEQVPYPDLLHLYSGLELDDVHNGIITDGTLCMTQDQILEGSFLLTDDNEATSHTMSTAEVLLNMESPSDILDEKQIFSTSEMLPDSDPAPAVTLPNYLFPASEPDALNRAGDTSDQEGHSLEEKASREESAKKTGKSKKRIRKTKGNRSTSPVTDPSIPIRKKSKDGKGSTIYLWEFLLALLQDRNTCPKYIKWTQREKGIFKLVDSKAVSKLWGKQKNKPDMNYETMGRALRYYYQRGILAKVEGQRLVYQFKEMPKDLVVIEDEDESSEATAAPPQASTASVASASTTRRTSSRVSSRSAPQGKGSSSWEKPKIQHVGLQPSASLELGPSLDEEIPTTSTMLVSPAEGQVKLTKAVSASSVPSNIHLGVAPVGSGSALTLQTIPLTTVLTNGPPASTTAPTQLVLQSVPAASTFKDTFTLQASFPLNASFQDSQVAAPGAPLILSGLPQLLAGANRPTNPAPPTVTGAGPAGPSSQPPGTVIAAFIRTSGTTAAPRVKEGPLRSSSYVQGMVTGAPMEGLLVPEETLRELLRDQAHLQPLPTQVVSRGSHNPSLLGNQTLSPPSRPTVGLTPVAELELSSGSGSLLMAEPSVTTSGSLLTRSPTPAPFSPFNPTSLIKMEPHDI
# ELF1, sequence (P32519 whole entry): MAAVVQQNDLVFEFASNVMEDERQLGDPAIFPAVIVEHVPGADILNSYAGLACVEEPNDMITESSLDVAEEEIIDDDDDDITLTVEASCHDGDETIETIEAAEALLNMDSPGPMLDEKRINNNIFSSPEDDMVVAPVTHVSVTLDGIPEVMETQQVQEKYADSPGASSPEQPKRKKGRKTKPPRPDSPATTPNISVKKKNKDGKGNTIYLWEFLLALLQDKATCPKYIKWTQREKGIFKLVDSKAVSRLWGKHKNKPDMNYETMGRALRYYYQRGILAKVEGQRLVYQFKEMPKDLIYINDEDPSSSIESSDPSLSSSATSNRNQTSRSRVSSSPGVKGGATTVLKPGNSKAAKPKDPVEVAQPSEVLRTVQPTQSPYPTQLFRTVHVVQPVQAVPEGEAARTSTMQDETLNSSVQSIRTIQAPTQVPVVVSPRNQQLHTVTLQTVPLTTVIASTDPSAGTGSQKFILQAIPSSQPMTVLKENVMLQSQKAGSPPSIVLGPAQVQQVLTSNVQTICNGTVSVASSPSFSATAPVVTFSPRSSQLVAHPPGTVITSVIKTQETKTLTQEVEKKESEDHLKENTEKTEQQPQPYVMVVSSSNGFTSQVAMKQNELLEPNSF
# ETV1, sequence (P50549 whole entry): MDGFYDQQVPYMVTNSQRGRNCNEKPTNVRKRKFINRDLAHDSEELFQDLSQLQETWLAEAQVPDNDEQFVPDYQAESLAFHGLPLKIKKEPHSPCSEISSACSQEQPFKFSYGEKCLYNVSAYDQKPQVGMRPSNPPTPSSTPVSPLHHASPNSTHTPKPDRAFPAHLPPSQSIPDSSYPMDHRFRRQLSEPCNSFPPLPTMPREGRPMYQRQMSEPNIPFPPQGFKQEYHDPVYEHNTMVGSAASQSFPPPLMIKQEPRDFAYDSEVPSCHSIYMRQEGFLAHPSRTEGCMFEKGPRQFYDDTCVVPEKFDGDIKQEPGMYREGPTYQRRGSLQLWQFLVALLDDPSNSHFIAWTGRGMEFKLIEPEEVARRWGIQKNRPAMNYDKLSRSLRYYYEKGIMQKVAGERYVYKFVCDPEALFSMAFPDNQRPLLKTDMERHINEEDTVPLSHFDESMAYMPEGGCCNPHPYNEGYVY
# HSF1, sequence (Q00613 whole entry): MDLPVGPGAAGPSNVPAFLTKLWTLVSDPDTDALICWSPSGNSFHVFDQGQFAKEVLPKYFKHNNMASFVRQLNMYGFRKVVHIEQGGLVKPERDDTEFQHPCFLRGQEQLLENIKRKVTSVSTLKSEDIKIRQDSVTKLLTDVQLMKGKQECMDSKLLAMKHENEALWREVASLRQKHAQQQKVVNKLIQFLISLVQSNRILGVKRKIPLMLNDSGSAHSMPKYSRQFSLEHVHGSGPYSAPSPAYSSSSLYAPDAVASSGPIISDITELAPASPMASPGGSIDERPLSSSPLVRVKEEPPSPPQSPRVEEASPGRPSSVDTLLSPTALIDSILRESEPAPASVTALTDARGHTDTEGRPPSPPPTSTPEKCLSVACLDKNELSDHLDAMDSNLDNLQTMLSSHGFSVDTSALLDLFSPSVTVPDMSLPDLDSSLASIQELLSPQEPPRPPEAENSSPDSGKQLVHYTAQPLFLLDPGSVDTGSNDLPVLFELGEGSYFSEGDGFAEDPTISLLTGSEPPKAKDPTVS
# CRX, sequence (O43186 whole entry): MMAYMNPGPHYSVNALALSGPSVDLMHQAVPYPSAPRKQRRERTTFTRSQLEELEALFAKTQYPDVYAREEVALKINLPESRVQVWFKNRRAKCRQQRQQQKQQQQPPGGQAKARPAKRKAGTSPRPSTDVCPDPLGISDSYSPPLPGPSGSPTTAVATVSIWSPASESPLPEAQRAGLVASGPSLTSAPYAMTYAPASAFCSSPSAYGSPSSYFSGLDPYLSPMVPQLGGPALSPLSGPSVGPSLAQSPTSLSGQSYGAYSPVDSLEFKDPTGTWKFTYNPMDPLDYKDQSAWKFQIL
sequence,measurement,setting,value
ATCTAG,binding signal,[1],"1.12 fold enrichment (6-mer frequency, TF over GST control)"
same,binding signal,[2],"1.16 fold enrichment (6-mer frequency, TF over GST control)"
same,binding signal,[3],"1.12 fold enrichment (6-mer frequency, TF over GST control)"
same,binding signal,[4],"1.1 fold enrichment (6-mer frequency, TF over GST control)"
same,binding signal,[5],"1.1 fold enrichment (6-mer frequency, TF over GST control)"
same,binding signal,[6],"1.14 fold enrichment (6-mer frequency, TF over GST control)"
same,binding signal,[7],"1.14 fold enrichment (6-mer frequency, TF over GST control)"
same,binding signal,[8],"1.2 fold enrichment (6-mer frequency, TF over GST control)"
same,binding signal,[9],"1.23 fold enrichment (6-mer frequency, TF over GST control)"
same,binding signal,[10],"1.04 fold enrichment (6-mer frequency, TF over GST control)"
same,binding signal,[11],"1 fold enrichment (6-mer frequency, TF over GST control)"
same,binding signal,[12],"2.66 fold enrichment (6-mer frequency, TF over GST control)"
same,binding signal,[13],"1.19 fold enrichment (6-mer frequency, TF over GST control)"
same,binding signal,[14],"1.09 fold enrichment (6-mer frequency, TF over GST control)"
same,binding signal,[15],"1.27 fold enrichment (6-mer frequency, TF over GST control)"
same,binding signal,[16],"1.06 fold enrichment (6-mer frequency, TF over GST control)"
same,binding signal,[17],"1.24 fold enrichment (6-mer frequency, TF over GST control)"
same,binding signal,[18],"1.7 fold enrichment (6-mer frequency, TF over GST control)"
same,binding signal,[19],"1.03 fold enrichment (6-mer frequency, TF over GST control)"
